PubChem BioAssay (NCATS)
Values joined by “and” are separate entries in the source; they are usually repeats but may differ in a detail not shown here. Equal values may be shown once. Results filed as inconclusive are left out. Active and inactive are the calls of the source. Unless noted, the call rests on the fitted dose curve; in most records, active means well fitted curve in the direction sought with a large enough effect; inconclusive means small, poorly fitted or top-dose-only effect, or another doubt; inactive means no such curve, though single readings can be large; an effect the other way counts as inactive or inconclusive.

What was measured:
[1] = MultiTox-Fluor Cytotoxicity Assay - LYMP1-003 - Live Cells (AID 962);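 further: cells exposed to compound for 16 hours at 37 °C; 0% = DMSO only and full loss = 92 µM tetraoctylammonium bromide; cytotoxic hits lower the live-cell protease signal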
Outline: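 Readout: live-cell fluorescence (Ex/Em=405/510) from GF-AFC cleavage after 60 min MultiTox-Fluor reagent at room temperature. Lymphoblastoid LYMP1-003 cells, 16 hr compound treatment, 37 C. Concentration-response fitted to standard Hill equation for AC50.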

[2] = Cell Viability - LYMP2-013 (AID 970);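 further: series mostly up to about 92 µM; 0% = DMSO only and full inhibition = tetraoctylammonium bromide control; nearly all actives have a fitted effect of over 55% in size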
Outline: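 CellTiter-Glo luminescence (cellular ATP) read after 30 min at RT. Cells: human lymphoblastoid line, 2500/well, 24 hr compound exposure at 37 C. Tetraoctylammonium bromide positive control; AC50 via standard Hill fit of qHTS titrations.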

[3] = Cell Viability - LYMP2-021 (AID 974);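 further: compound exposure lasts 24 hours at 37 °C; on the % scale 0 is the no-effect control and ±100 the full control effect; nearly all actives have a fitted effect of over 55% in size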
Outline: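 ATP luminescence (CellTiter-Glo, 30 min RT) after 24 h compound exposure at 37 C; 2500 human lymphoblastoid cells/well, 5 h settle beforehand. Cytotoxicity = concentration-dependent ATP drop, AC50 by Hill fit.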

[4] = Cell Viability - LYMP2-002 (AID 977);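 further: series mostly up to about 92 µM; plate controls were DMSO only for no effect and 92 µM tetraoctylammonium bromide for full effect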
Outline: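 Human lymphoblastoid cells, 2500/well, complete medium; 5 h 37 C settle; compound 24 h 37 C; CellTiter-Glo, 30 min RT; luminescence. Decrease in ATP = cytotoxicity; AC50 via Hill equation.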

[5] = Cell Viability - LYMP2-010 (AID 981);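 further: cells exposed to compound for 24 hours at 37 °C; on the % scale 0 is the no-effect control and ±100 the full control effect; nearly all actives have a fitted effect of over 55% in size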
Outline: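 qHTS cytotoxicity, 1536-well: 2500 cells/well, 5 hr settle, 24 hr compound at 37 C, CellTiter-Glo 30 min RT, luminescence read. Decrease in ATP = toxicity; AC50 via standard Hill equation. Positive control tetraoctylammonium bromide.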

[6] = Cell Viability - LYMP2-018 (AID 985);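 further: plate controls were DMSO only for no effect and tetraoctylammonium bromide at 92 µM for full effect; nearly all actives have a fitted effect of over 50% in size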
Outline: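 2500 cells/well; 5 hr 37 C; cmpd 24 hr 37 C, complete medium; CellTiter-Glo 30 min RT; luminescence. Tetraoctylammonium bromide positive control. AC50 via Hill fit.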

[7] = Cell Viability - LYMP2-022 (AID 987);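 further: 0% = DMSO alone and full effect = tetraoctylammonium bromide at 92 µM; nearly all actives have a fitted effect of over 55% in size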
Outline: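 Luminescent ATP read-out (CellTiter-Glo, 30 min, RT) after 24 hr, 37 C compound exposure of 2500 human lymphoblastoid cells/well in complete medium. Cytotoxicity taken as concentration-dependent ATP loss; AC50 from standard Hill equation.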

[8] = molecular target: Vitamin D3 receptor (Homo sapiens) (UniProt P11473); assay: qHTS assay for small molecule antagonists of vitamin D receptor signaling (AID 588541; calls by dose curve;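 further: receptor activated by calcitriol during compound treatment; series mostly up to about 77 µM; on the % scale 0 is the no-effect control and ±100 the full control effect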)
Outline: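 VDR-UAS-bla HEK293T cells in 2% charcoal-stripped FBS were stimulated with 1-alpha,25-dihydroxyvitamin D3 (3 nM final) plus compound for 16 h at 37 C. The beta-lactamase CCF4 readout was normalized to 50 nM agonist and DMSO, and Hill fits gave IC50.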

[9] = molecular target: Vitamin D3 receptor (Homo sapiens) (UniProt P11473); assay: qHTS assay for small molecule agonists of vitamin D receptor signaling (AID 588543; calls by dose curve;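 further: 0% = DMSO basal and 100% = reference agonist control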)
Outline: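 qHTS in agonist mode: compound titrations stimulate a VDR-driven β-lactamase reporter in HEK293T cells over 16 h at 37 °C. Response normalized to 50 nM 1α,25-dihydroxyvitamin D3 = 100%, DMSO = 0%; Hill fitting gives EC50 and maximal response.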

[10] = molecular target: Thyroid hormone receptor beta (Homo sapiens) (UniProt P10828); assay: qHTS assay for small molecule antagonists of thyroid hormone receptor beta signaling (AID 588547; active means well fitted inhibition curve with a large enough effect in the signal ratio, with a control signal flat, not every such curve was filed as active; the % refers to the signal ratio;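 further: cells stimulated with 0.4 nM T3 agonist during compound exposure; series mostly up to about 77 µM; on the % scale 0 is the no-effect control and ±100 the full control effect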); settings: TR-UAS-bla HEK293, beta-lactamase ratio, antagonist mode, 18 h
Outline: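 TR-UAS-bla GripTite HEK293 cells in 2% charcoal/dextran FBS medium; compounds 0.59 nM to 92 uM with T3 at 0.4nM final, 18 h at 37 C. Beta-lactamase read by CCF4 fluorescence (460/530 nm); Hill fits gave IC50 and efficacy.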

[11] = qHTS assay for small molecule antagonists of the retinoid-related orphan receptor gamma (ROR-gamma) signaling pathway - cell viability counter screen (AID 720652; active means well fitted curve in the direction sought with a large enough effect in the repeat runs; an effect the other way counts as inactive or inconclusive;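 further: CHO reporter cells with doxycycline-induced ROR-gamma expression; series mostly up to about 92 µM; compound exposure lasted 16 hr before ATP read; on the % scale 0 is the no-effect control and ±100 the full control effect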)
Outline: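 CHO RORE-LUC/TET-ROR line, 1,000 cells/well, 37 C 5% CO2 5 hr; cpd or DMSO + doxycycline induction, 16 hr. CellTiter-Glo, 30 min RT, luminescence = ATP content.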

[12] = qHTS assay for small molecule activators of the human pregnane X receptor (PXR) signaling pathway (AID 720659; call rule not given here; further: 0% is about no effect)
[13] = molecular target: Mitogen-activated protein kinase 10 (Mus musculus) (UniProt Q61831); assay: JNK3 AlphaScreen Assay (AID 530; active means well fitted curve in either direction with a large enough effect, not every such curve was filed as active;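 further: kinase came from lysate of stimulated human HepG2 cells; signal reports phosphorylation of biotinylated GST-cJun 1-79 at Ser73 with 10 µM ATP; series mostly up to about 57 µM; on the % scale 0 is the no-effect control and ±100 the full control effect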)
Outline: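 HepG2 lysate (IL-1b/TNFa pre-activated) + biotin-GST-cJun 1-79 + anti-pSer73 cJun; cpd titration, 15 min RT; ATP 10 uM start; Tris pH 7.6, MgCl2, DTT, vanadate; beads in EDTA buffer; AlphaScreen.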

[14] = Cell Viability - LYMP2-001 (AID 921);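 further: series mostly up to about 92 µM; 0% = DMSO only and full inhibition = tetraoctylammonium bromide control wells; nearly all actives have a fitted effect of over 70% in size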
Outline: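 qHTS, 1536-well; lymphoblastoid cells, 24 hr compound, 37 C; ATP by CellTiter-Glo, 30 min RT; luminescence; Hill-fit AC50.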

[15] = MultiTox-Fluor Cytotoxicity Assay - LYMP1-001 - Live Cells (AID 947);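 further: 0% = DMSO only and full inhibition = tetraoctylammonium bromide control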
[16] = MultiTox-Fluor Cytotoxicity Assay - LYMP1-003 - Dead Cells (AID 961);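 further: 0% = DMSO and 100% = tetraoctylammonium bromide; nearly all actives have a fitted effect of over 70% in size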
Outline: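 Human lymphoblastoid LYMP1-003 cells (2500/well) were treated with compounds for 16 hr at 37 C in complete medium. Dead-cell protease release was read by bis-AAF-R110 fluorescence (Ex/Em 485/520). AC50 came from Hill fits, normalized to DMSO and 15 uM tetraoctylammonium bromide.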

[17] = Cell Viability - LYMP1-003 - Assay at 40 hr (AID 964); further: series mostly up to about 92 µM; on the % scale 0 is the no-effect control and ±100 the full control effect; nearly all actives have a fitted effect of over 60% in size
Outline: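 LYMP1-003 lymphoblastoid cells, 2500/well; 5 hr preincubation, 40 hr compound exposure, 37 C; CellTiter-Glo 30 min RT; luminescence; Hill-fit AC50. Positive control tetraoctylammonium bromide.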

[18] = Cell Viability - LYMP2-011 (AID 969);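 further: cells exposed to compound for 24 hours; 0% = DMSO only and full inhibition = 92 µM tetraoctylammonium bromide; nearly all actives have a fitted effect of over 60% in size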
Outline: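 Luminescent ATP read-out (CellTiter-Glo, 30 min RT) after 24 hr compound exposure at 37 C in human lymphoblastoid cells, 2500 cells/well. Decreasing ATP indicates cytotoxicity; AC50 from standard Hill fit.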

[19] = Cell Viability - LYMP2-015 (AID 971)
Outline: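 qHTS cytotoxicity: 2500 cells/well, 5 hr 37 C, compound 24 hr 37 C, CellTiter-Glo 30 min RT, luminescence. Loss of ATP = toxicity; AC50 via standard Hill fit.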

[20] = Cell Viability - MRC5 (AID 434; calls by dose curve;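 further: potency means the concentration at half of the fitted maximal effect; cells exposed to compound for 40 hours at 37 °C; potency reflects cytotoxicity seen as loss of intracellular ATP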); settings: MRC5 lung fibroblast viability, qHTS
Outline: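 ATP luminescence read-out (CellTiter-Glo, 20 min RT) after 40 hr, 37 °C compound exposure of 1500 MRC5 cells/well. Data normalized to DMSO (basal) and 100 uM tamoxifen (100% inhibition); AC50 from standard Hill equation.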

Chain of Thyroid hormone receptor beta (Homo sapiens) (P10828 whole entry, looked up): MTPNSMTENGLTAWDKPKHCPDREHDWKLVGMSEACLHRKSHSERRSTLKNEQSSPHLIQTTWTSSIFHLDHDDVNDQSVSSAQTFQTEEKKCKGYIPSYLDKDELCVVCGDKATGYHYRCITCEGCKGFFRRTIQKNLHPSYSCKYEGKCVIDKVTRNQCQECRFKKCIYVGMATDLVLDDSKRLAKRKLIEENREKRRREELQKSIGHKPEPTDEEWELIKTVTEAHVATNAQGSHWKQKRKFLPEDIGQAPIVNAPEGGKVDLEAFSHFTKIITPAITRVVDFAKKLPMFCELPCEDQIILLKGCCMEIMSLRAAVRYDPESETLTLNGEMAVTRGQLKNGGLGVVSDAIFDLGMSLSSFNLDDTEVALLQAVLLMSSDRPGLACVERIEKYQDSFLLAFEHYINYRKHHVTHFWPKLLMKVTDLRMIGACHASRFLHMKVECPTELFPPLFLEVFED
Chain of Vitamin D3 receptor (Homo sapiens) (P11473 whole entry, looked up): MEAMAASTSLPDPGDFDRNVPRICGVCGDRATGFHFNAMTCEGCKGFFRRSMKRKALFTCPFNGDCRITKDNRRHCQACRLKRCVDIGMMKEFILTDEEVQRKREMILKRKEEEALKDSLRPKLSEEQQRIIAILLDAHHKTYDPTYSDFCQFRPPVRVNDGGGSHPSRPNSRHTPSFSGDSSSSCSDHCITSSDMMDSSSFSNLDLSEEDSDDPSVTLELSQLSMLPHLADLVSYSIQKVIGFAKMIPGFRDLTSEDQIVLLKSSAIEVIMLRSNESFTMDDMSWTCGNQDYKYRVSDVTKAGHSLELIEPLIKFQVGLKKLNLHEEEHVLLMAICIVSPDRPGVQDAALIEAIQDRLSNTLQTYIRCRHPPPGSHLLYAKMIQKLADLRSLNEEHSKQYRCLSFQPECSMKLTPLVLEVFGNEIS

CN(C)C(=O)Nc1cccc(C(F)(F)F)c1
inactive: outcome [1] | Potency [2] | Potency [3] | Potency [4] | Potency [5] | Potency [6] | Potency [7] | outcome [8] | outcome [9] | activity change % (negative = inhibition) [10] -7.4% and -5.84% | Potency [11] | outcome [12]

O=[N+]([O-])c1ccc(O)c([N+](=O)[O-])c1
inactive: Potency [13] | Potency [14] | outcome [15] | Potency [16] | Potency [17] | Potency [18] | Potency [19] | Potency [4] | Potency [5] | Potency [7] | Potency [11] | outcome [12]

ClC(Cl)(Cl)C(Cl)(Cl)Cl
inactive: Potency [13] | Potency [14] | outcome [15] | Potency [16] | outcome [1] | Potency [18] | Potency [19] | Potency [3] | Potency [4] | Potency [5] | Potency [6] | Potency [7] | outcome [8] | outcome [9] | activity change % (negative = inhibition) [10] 3.45% | Potency [11] | outcome [12]

Nc1cccc(Cl)c1
inactive: Potency [20] > 92 µM | Potency [13] | Potency [14] | outcome [15] | Potency [16] | outcome [1] | Potency [17] | Potency [2] | Potency [19] | Potency [5] | Potency [6] | Potency [7] | outcome [8] | outcome [9] | activity change % (negative = inhibition) [10] 2.78% | Potency [11] | outcome [12]

CCN(CC)CCO
inactive: Potency [20] > 92 µM | Potency [13] | Potency [14] | outcome [15] | Potency [16] | outcome [1] | Potency [17] | Potency [18] | Potency [2] | Potency [19] | Potency [3] | Potency [4] | Potency [5] | Potency [6] | Potency [7] | activity change % (negative = inhibition) [10] -7.98% | Potency [11] | outcome [12]

Nc1cccc2ccccc12
inactive: Potency [20] > 92 µM | Potency [13] | Potency [16] | outcome [1] | Potency [17] | Potency [4] | Potency [5] | Potency [6] | activity change % (negative = inhibition) [10] 1.61% | Potency [11]

C=CC(=O)OC
inactive: Potency [20] > 92 µM | Potency [13] | Potency [14] | outcome [15] | Potency [16] | outcome [1] | Potency [17] | Potency [18] | Potency [2] | Potency [3] | Potency [5] | Potency [6] | Potency [7] | outcome [8] | outcome [9] | Potency [11] | outcome [12]

Clc1ccc(C(c2ccccc2Cl)C(Cl)(Cl)Cl)cc1 (stereo not drawn)
inactive: Potency [20] > 92 µM | Potency [14] | Potency [16] | outcome [1] | Potency [17] | Potency [18] | Potency [2] | Potency [19] | Potency [3] | Potency [4] | Potency [6] | Potency [7] | outcome [8] | outcome [9]

Clc1ccc(C(Cl)(Cl)Cl)cc1Cl
inactive: Potency [20] > 92 µM | Potency [13] | Potency [14] | outcome [15] | Potency [16] | Potency [17] | Potency [18] | Potency [2] | Potency [3] | Potency [4] | Potency [5] | Potency [7] | outcome [8] | outcome [9] | Potency [11] | outcome [12]
